The values below come from PubChem BioAssay AID588676 (Johns Hopkins Ion Channel Center, 2011).

About 3,900 (1.3%) of roughly 310,000 compounds were called active.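 The calls were made as follows: active = calcium-response B-score plate-corrected more than 3 library SD below zero, starting fluorescence within 5 deviations, no agonist response on first addition; inactive = the rest.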 The sample as a whole holds a higher share of actives than the screen did.

For this test, the target named is Mas-related G-protein coupled receptor member X1 (Homo sapiens) (UniProt Q96LB2). As to the kind of experiment: antagonists of human MrgX1 receptor, primary screen, HEK293 cells, Fluo-4 calcium flux (AID 588676).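 As to B-score: peak minus trough fluorescence over baseline after final BAM8-22 challenge near maximal dose.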 Particulars: Fluo-4, BAM8-22 antagonism, at 10 µM; active compounds read low.
Sequence of Mas-related G-protein coupled receptor member X1 (Homo sapiens) (Q96LB2 whole entry, looked up): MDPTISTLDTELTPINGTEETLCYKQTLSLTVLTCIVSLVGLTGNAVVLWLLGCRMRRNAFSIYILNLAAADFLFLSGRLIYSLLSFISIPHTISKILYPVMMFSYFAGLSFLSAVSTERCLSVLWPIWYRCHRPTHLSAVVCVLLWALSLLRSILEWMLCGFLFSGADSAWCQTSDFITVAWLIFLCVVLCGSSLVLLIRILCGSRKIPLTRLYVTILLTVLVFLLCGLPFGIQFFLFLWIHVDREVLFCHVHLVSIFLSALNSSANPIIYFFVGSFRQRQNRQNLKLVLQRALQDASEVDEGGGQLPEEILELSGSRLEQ
With `Clc1ccc(Nc2nc(-c3cccs3)cs2)nc1`, the B-score result is “inactive”.

`O=[N+]([O-])c1ccc(N2CCN(S(=O)(=O)c3ccccc3)CC2)cc1N1CCc2ccccc2C1`: the B-score result was “inactive”.

As for `CCOc1ccc(NC(=O)CCNC(=O)c2ccc(Br)cc2)cc1`, the B-score was -4.98 (active).

Regarding `FC(F)(F)c1cc(-c2cccs2)nc(NCc2ccco2)n1`, the B-score is -5.29 (active).

Take `C#C[C@]1(O)CC[C@H]2[C@@H]3CCC4=CC(=O)CC[C@@H]4[C@H]3CC[C@@]21CC`: the B-score entry is “inactive”.

`O=C(Nc1cccc([N+](=O)[O-])c1)N1CCc2ccccc2C1`: the B-score entry was “inactive”.

With `O=C1CCc2cc(S(=O)(=O)Nc3ccc(C(F)(F)F)cc3)cc3c2N1CC3`, the B-score entry is “inactive”.

Take `Cn1nc(C(C)(C)C)c(NC(=O)c2sccc2Cl)c1C(C)(C)C`: the B-score result was “inactive”.

Take `CNc1nc2c(C)cccn2c(=O)c1C=Nc1ccc(OC)cc1`: the B-score entry is “inactive”.

For `COc1ccc(CC(=O)c2ccc(O)cc2O)cc1OC`, the B-score result was “inactive”.

Turning to `CN(c1ccccc1)S(=O)(=O)c1ccc(Cl)c(C(=O)OCC(=O)N2CCOCC2)c1`, the B-score entry was “inactive”.

`COc1ccc(-c2[nH]nc(-c3ccccc3)c2-c2nc3ccccc3[nH]2)cc1`: the B-score entry was “inactive”.

As for `CC(=O)N1CCN(C(=O)c2cc(-c3ccc(Cl)s3)nc3ccccc23)CC1`, the B-score entry is “inactive”.

Take `O=C(CN1CCN(c2ccccn2)CC1)Nc1ccc(Br)cc1`: the B-score entry is “inactive”.

Consider `O=C(N/N=C/c1ccc([N+](=O)[O-])o1)c1cccc(S(=O)(=O)N2CCOCC2)c1`, for which the B-score result is “inactive”.

For the compound `CCOC(=O)c1cn(Cc2cccc(C)c2)nn1`, the B-score is -5.74 (active).

As for `Cc1nn(C)c(C)c1Sc1ccccc1N`, the B-score entry was “inactive”.

On to `CC(=O)c1c(C)[nH]c(C(=O)NCCCN2CCCC2)c1C`, for which the B-score entry is “inactive”.

With `COC1=CCC2([N+](=O)[O-])CN(CC(=O)O)CC1([N+](=O)[O-])C2` (configuration not stated), the B-score is -5.87 (active).

As to `CC1(C)CC(=O)C(N=Nc2c(F)cccc2F)=C(O)C1`, the B-score entry was “inactive”.

With `O=C(Cn1c(-c2cncs2)nc2ccccc21)NC1CCCC1`, the B-score was -5 (active).

`O=C(COc1ccc(-n2cnnn2)cc1)Nc1ccccc1Cl`: the B-score entry is “inactive”.

As to `Nc1nc(NCc2ccccc2)n(-c2ccccc2)n1`, the B-score result was “inactive”.

`COc1ccc2c3c1O[C@H]1C[C@@H](O)C=C[C@@]31CCN(C)C2`: the B-score result is “inactive”.

In the case of `CCOC(=O)c1c(N=CN(C)C)c(C#N)c2n1CCCC2`, the B-score entry is “inactive”.

Turning to `C[C@@H](NC(=O)OC(C)(C)C)c1nnc(S(=O)(=O)Cc2ccccc2)o1`, the B-score entry was “inactive”.

With `CC1(C)Cc2cccc(OCC(=O)N3CCN(c4ccc([N+](=O)[O-])cc4)CC3)c2O1`, the B-score entry is “inactive”.

In the case of `CC(C)N(Cc1ccccc1)C(=O)COC(=O)c1ccccc1SCC(=O)N1CCCC1`, the B-score result was “inactive”.

For the compound `Nc1cccc(S(=O)(=O)Nc2ccc(SC(F)F)cc2)c1`, the B-score result is “inactive”.

As for `O=C(c1ccccc1)C(Cn1cncn1)C(Sc1ccccc1)c1ccccc1` (configuration not stated), the B-score is -5.84 (active).

`Cn1nccc1C(=O)NC1CCCc2c1cnn2-c1ccc(F)cc1F` (configuration not stated): the B-score entry was “inactive”.

Consider `Cc1cc(NC(=O)COC(=O)c2ccc(F)c(S(=O)(=O)N3CCOCC3)c2)no1`, for which the B-score result was “inactive”.

Regarding `Fc1cccc(Cc2noc(CN3CCN(c4cnccn4)CC3)n2)c1`, the B-score entry was “inactive”.

In the case of `CC(NC(=O)CCCC1CCCCC1)c1ccc(S(N)(=O)=O)cc1` (configuration not stated), the B-score result was “inactive”.

`O=C(COc1ccccc1)Nc1ccc(C(=O)N2CCCC2)cc1`: the B-score result was “inactive”.

For the compound `Cc1ccc(C)c(S(=O)(=O)N2CCCOC2CNC(=O)C(=O)NC2CCCCC2)c1` (configuration not stated), the B-score result was “inactive”.

Consider `Cc1cccc(NC(=O)N(Cc2cc3cc(C)cc(C)c3[nH]c2=O)CC2COCCO2)c1` (configuration not stated), for which the B-score result was “inactive”.

As to `Cc1ccc(Cl)c(OCC(=O)N(C)CC(=O)Nc2ccc(N3CCOCC3)cc2)c1`, the B-score result was “inactive”.

Consider `COc1ccc(Nc2nc(-c3cccnc3)nc3ccccc23)cn1`, for which the B-score entry is “inactive”.

In the case of `CCOc1ccc(CCNC(=O)Nc2ccccc2)cc1OCC`, the B-score entry was “inactive”.

Consider `CN(CC(=O)Nc1ccccc1Cl)C(=O)COc1cccc2c1OC(C)(C)C2`, for which the B-score was -5.16 (active).

Take `CCCCC1(C(=O)OCC)NC(c2ccc(O)cc2)C2C(=O)N(c3ccccc3)C(=O)C21` (configuration not stated): the B-score entry was “inactive”.

As to `O=C(CN1CCCCCC1)Nc1c(Cl)cc(Cl)cc1Cl`, the B-score entry was “inactive”.

Take `CC(C)=C1C2CCC1C1C(=O)N(NC(=O)c3ccco3)C(=O)C21` (configuration not stated): the B-score result was “inactive”.

For `S=C(NCc1ccc(Cl)cc1)NC1CCCCC1`, the B-score result was “inactive”.

`N#CCC(=O)NC(=O)NCC1CC1`: the B-score entry was “inactive”.

Take `O=C(NC1CCCC1)C(c1ccc(Cl)cc1)N(C(=O)c1csnn1)C1CC1` (configuration not stated): the B-score result was “inactive”.

On to `Cc1cc(N2CCN(S(=O)(=O)c3ccc(C)c(C)c3)CC2)c2ccccc2n1`, for which the B-score result was “inactive”.

Regarding `c1ccc(-c2[nH]ncc2-c2nc3ccccc3[nH]2)cc1`, the B-score was -5.86 (active).

On to `CCc1nnc(NC(=O)CSc2nnc(Cc3ccccc3)n2-c2ccc(OC)cc2)s1`, for which the B-score entry is “inactive”.

Turning to `Cc1ccccc1OCC(=O)Nc1nc(C)c(C(=O)N(C)C)s1`, the B-score entry was “inactive”.

Consider `Cc1ccc(C)c(NC(=O)C2Cc3ccccc3CN2C(=O)OCc2ccccc2)c1` (configuration not stated), for which the B-score entry was “inactive”.

Turning to `CCc1ccccc1NC(=O)c1ccc2c(c1)CCN2S(C)(=O)=O`, the B-score entry was “inactive”.

In the case of `COc1ccc(NS(=O)(=O)c2ccc(NC(=O)c3ccc(N(C)S(C)(=O)=O)cc3)cc2)cc1`, the B-score result is “inactive”.

For `CN(C)S(=O)(=O)c1cccc(NC(=S)NCc2ccc3c(c2)OCO3)c1`, the B-score entry was “inactive”.

As to `CCCCC(O)(CCCC)C(=O)NN(C(=O)CCl)c1ccccc1`, the B-score entry is “inactive”.

Turning to `COc1ccc(-c2ocnc2C(=O)Nc2ccc3c(c2)CCC3)cc1`, the B-score result is “inactive”.

In the case of `Cc1ccc(N2C(=O)CC(NCc3ccc4c(c3)OCO4)C2=O)cc1Cl` (configuration not stated), the B-score entry is “inactive”.

With `COc1ccc(C(=O)CSc2nccc(=O)[nH]2)cc1`, the B-score result is “inactive”.

As to `Cc1cccc2c1-c1sc(C(=O)NCCCN3CCc4ccccc4C3)cc1CO2`, the B-score entry is “inactive”.

On to `Cc1cccc(-n2c(Cc3cc(=O)[nH]c(=O)[nH]3)nnc2SC(C)C)c1`, for which the B-score is -6.63 (active).

For `O=C(CSc1nnc(-c2c[nH]c3ccccc23)n1-c1ccc(F)cc1)NCc1ccco1`, the B-score entry was “inactive”.

On to `O=C(COC(=O)Cn1cnc2ccccc21)Nc1cccc2c1C(=O)c1ccccc1C2=O`, for which the B-score result was “inactive”.

Consider `CCN1CCN(CCNC(=O)c2ccc3c(c2)NC(=O)/C(=C\c2ccc(OC)c(OC)c2)S3)CC1`, for which the B-score result is “inactive”.

Turning to `Cc1nccn1CCCNC(=O)CC1C(=O)NCCN1Cc1ccc(Cl)c(F)c1` (configuration not stated), the B-score result was “inactive”.

For `Cc1ccc(-c2cn(S(=O)(=O)c3cccc([N+](=O)[O-])c3)nc2N)cc1`, the B-score result is “inactive”.

Regarding `Cc1cc(NC(=O)CSC2=NS(=O)(=O)c3cc(Cl)ccc3N2)no1`, the B-score result is “inactive”.

As to `O=c1[nH]c(=O)c2nc3ccccc3nc2[nH]1`, the B-score was -4.56 (active).

In the case of `CCC(=O)NC(NCC1CCCO1)C(Cl)(Cl)Cl` (configuration not stated), the B-score entry is “inactive”.

Consider `O=[N+]([O-])c1cc(Cl)cc(/C=N/NC(=S)Nc2cc(S(=O)(=O)N3CCOCC3)ccc2Cl)c1O`, for which the B-score was -7.04 (active).

On to `COC(=O)c1cccnc1NC(=S)NC(C)C`, for which the B-score entry is “inactive”.

Consider `CCOC(=O)N1CCN(C(=O)c2cn(C)c3ccc(S(=O)(=O)N4CCCC4)cc3c2=O)CC1`, for which the B-score is -6.83 (active).

With `CCCN1CC=C2C(C#N)=C(N)C(C#N)(C#N)C(c3cc(OC)ccc3OC)C2C1` (configuration not stated), the B-score was -7.07 (active).

In the case of `COc1ccc(C)cc1Nc1nc(C)nc2c1oc1ccccc12`, the B-score result is “inactive”.

`CCOc1ccc(NS(=O)(=O)c2ccc(C(=O)NC3CCN(Cc4ccccc4)CC3)cc2)cc1`: the B-score entry was “inactive”.

For the compound `Cc1ccc(CN(CC(=O)NCC2CCCO2)S(=O)(=O)c2ccc(C)cc2)cc1` (configuration not stated), the B-score entry was “inactive”.

Regarding `COc1ccc(CCNc2cc(N3CCN(C(=O)c4ccccc4OC)CC3)ccc2[N+](=O)[O-])cc1OC`, the B-score was -5.34 (active).

As for `Cc1nc(-c2ccc(F)cc2)c(CC(=O)N2CCN(S(=O)(=O)c3ccc(F)cc3)CC2)s1`, the B-score entry was “inactive”.

`Fc1ccccc1COc1ccccc1CNCc1ccncc1`: the B-score result was “inactive”.

As to `CCOc1ccc(C(=O)NCCCN2CCCC2=O)cc1`, the B-score result is “inactive”.

As for `CNC(=O)c1[nH]cnc1C(=O)N[C@@H](CC(C)C)C(=O)OC(C)(C)C`, the B-score entry was “inactive”.

For the compound `CC1CCC(NC(=O)CN(C)S(=O)(=O)c2ccc3c(c2)c(=O)n(C)c(=O)n3C)CC1` (configuration not stated), the B-score entry is “inactive”.

Turning to `CCOC(=O)C1C(c2ccc(Cl)cc2)NC(=S)NC1(O)C(F)(F)F` (configuration not stated), the B-score result is “inactive”.

With `Cc1ccc(C)c(N2CCN(C(=O)Cn3ncn4cccc4c3=O)CC2)c1`, the B-score result is “inactive”.

As to `COc1cccc(OCCOc2cccc(/C=N/n3cnnc3)c2)c1`, the B-score result is “inactive”.

Regarding `O=C(NC(=S)N1CCc2ccccc21)c1ccco1`, the B-score entry was “inactive”.

For the compound `O=C1CCCN1CCCNC(=S)Nc1ccc(F)c(Cl)c1`, the B-score was -4.94 (active).

For the compound `COCCN(Cc1cc2cc3c(cc2nc1Cl)OCO3)C(=O)c1cccc(C)c1`, the B-score result is “inactive”.

For `Cc1cc(C)cc(NC(=O)C2CCN(c3nc(C)cc(C)n3)CC2)c1`, the B-score result is “inactive”.

`CN(C)CCNC(=O)Cc1ccc([N+](=O)[O-])cc1`: the B-score was -6.37 (active).

Consider `Cc1nc(N2CCN(c3ccccn3)CC2)c2c(C)c(C(=O)Nc3ccc(F)cc3)sc2n1`, for which the B-score entry was “inactive”.

On to `Cc1cc(C)nc(N2CCC(C(=O)Nc3ccc4c(c3)OCCO4)CC2)n1`, for which the B-score entry was “inactive”.

Turning to `COc1cc(-c2c(-c3ccc4c(c3)OCO4)noc2C)ccc1F`, the B-score result was “inactive”.

Regarding `CCc1ccc(Nc2n[n+](-c3ccccc3)c(-c3cccc(Cl)c3Cl)s2)cc1`, the B-score result is “inactive”.

Regarding `COc1ccc(C(=O)Nc2c(N)nc(SCC(=O)N3CCC(C)CC3)[nH]c2=O)cc1OC`, the B-score is -5.91 (active).

In the case of `Cc1c(Br)c([N+](=O)[O-])nn1CC(=O)Nc1sc2c(c1C(=O)OC(C)C)CCC(C)C2` (configuration not stated), the B-score entry was “inactive”.

As for `O=C(Nc1ccc(Cl)cc1)Nc1ccc(Oc2cccnc2)nc1`, the B-score was -7.03 (active).

As to `CCOc1ccccc1NC(=O)CCN1CCN(S(=O)(=O)c2ccc(OC)cc2)CC1`, the B-score is -4.98 (active).

For the compound `O=c1c2c(nc3cc(-c4cccc(Cl)c4)[nH]n13)CCCC2`, the B-score result was “inactive”.

`COc1ccc(C(=O)NC2CCCc3c2cnn3-c2cccc(C)c2C)c(OC)n1` (configuration not stated): the B-score is -8.89 (active).

On to `O=C(NC(Nc1nc2ccc([N+](=O)[O-])cc2s1)(C(F)(F)F)C(F)(F)F)c1ccccc1`, for which the B-score was -6.28 (active).

For `CNC(=S)N/N=C/c1ccc(OCc2ccccc2)c(Br)c1`, the B-score result was “inactive”.

Turning to `COc1ccc(C(=S)Nc2ccccc2)cc1`, the B-score result is “inactive”.

`Cc1ccc(S(=O)(=O)N2CCN(C)CC2)cc1C(=O)NC1CCCCC1`: the B-score result was “inactive”.

Consider `Fc1ccccc1Cc1ccc(Cl)nn1`, for which the B-score entry was “inactive”.

Consider `O=C(CNC(=O)C12CC3CC(CC(C3)C1)C2)OCC(=O)N1CCCCC1`, for which the B-score result was “inactive”.

For `CCNC(=O)c1c(O)c2cccc3c2n(c1=O)CC3`, the B-score was -5.85 (active).
